PubChem BioAssay
Records with an inconclusive call do not appear. The source made the active and inactive calls. Unless noted, the rule behind the calls is not given here.

Tests used:
[1] = compounds altering circadian rhythm period length – cell-based, LOPAC library, luminescence reporter (AID 2774); conditions: circadian reporter cells, at 7 µM, actives lie on both sides;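 note: values are relative to mean of DMSO wells on each plate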
[2] = biological target: ATP-dependent translocase ABCB1 (Homo sapiens) (UniProt P08183); experiment: P-glycoprotein substrate transport blockade – cell-based (AID 377; in the data active = fluorescence slope change above about 50%); conditions: MDR1-expressing cells, fluorescent substrate accumulation slope; stronger effect = higher value; concentration not given here
[3] = tested on: Hepatitis C virus NS3 helicase; experiment: blockers of NS3h binding to ssDNA – biochemical, fluorescence polarization, LOPAC1280 library, primary screen (AID 687035; in the data active = inhibition above about 37%); conditions: Purified HCV NS3 helicase, Cy5-dT15 ssDNA binding fluorescence polarization; stronger effect = higher value; concentration not given here
[4] = compounds altering Cy5-DNA-NS3h complex signal – biochemical, LOPAC1280, artefact control for HCV NS3 helicase inhibitor project (AID 687037); conditions: Cy5-DNA-NS3h complex fluorescence interference counterscreen
[5] = compounds altering viability of human ES cells (AID 493140); conditions: human embryonic stem cell survival screen; stronger effect = higher value;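 note: cells exposed to compounds for four days before counting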
[6] = P. berghei load reduction in hepatocytes – cell-based, HepG2, luciferase luminescence, HepG2 viability, primary screen (AID 624349; in the data active = parasite load remaining mostly below about 12%, no sharp cut-off; inactive = mostly above about 10%;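 note: 100% = mean of DMSO negative control wells on the same plate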); conditions: P. berghei liver stage in HepG2, luciferase luminescence, concentration not given here; parasite load remaining: stronger effect = lower value; viability: measured here: HepG2 viability without parasites

Sequence of ATP-dependent translocase ABCB1 (Homo sapiens) (P08183 whole entry, looked up): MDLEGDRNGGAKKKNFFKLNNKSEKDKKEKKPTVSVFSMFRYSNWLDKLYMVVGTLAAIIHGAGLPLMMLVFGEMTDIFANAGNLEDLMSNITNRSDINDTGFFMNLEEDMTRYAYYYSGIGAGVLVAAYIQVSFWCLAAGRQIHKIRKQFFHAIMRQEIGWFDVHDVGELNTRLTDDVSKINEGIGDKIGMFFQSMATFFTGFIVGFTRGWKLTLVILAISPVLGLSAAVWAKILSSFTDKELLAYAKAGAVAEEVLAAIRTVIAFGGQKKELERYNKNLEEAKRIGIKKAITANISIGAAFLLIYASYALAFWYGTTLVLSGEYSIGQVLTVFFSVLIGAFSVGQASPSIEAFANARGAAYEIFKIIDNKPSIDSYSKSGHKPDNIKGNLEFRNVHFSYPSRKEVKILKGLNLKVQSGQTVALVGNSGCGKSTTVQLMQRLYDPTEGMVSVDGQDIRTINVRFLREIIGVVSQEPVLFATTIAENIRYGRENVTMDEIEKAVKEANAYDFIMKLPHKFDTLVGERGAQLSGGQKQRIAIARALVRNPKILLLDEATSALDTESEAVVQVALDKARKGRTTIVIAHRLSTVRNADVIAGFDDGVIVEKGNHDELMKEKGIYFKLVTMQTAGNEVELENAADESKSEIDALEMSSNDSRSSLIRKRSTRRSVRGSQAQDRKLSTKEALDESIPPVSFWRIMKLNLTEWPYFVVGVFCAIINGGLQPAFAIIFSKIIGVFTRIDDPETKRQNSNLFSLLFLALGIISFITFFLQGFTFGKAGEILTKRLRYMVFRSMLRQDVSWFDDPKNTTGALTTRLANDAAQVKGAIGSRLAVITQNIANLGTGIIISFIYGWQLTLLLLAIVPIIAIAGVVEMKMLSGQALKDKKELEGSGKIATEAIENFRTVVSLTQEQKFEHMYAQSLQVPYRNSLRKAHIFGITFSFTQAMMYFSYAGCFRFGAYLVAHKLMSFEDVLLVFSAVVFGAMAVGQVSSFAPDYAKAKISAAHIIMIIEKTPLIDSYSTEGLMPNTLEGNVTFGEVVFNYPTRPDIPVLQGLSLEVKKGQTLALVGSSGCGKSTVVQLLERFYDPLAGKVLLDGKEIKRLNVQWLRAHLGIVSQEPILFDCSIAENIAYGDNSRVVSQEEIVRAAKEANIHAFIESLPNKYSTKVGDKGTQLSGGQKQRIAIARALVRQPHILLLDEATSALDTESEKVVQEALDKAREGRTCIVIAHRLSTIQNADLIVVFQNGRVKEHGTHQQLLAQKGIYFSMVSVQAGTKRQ

Q: With `NCCNC(=O)Cc1ccc(NC(=O)Cc2ccc(Nc3ncnc4c3ncn4[C@@H]3O[C@H](CO)[C@H](O)C3O)cc2)cc1` (stereo partly drawn) as the compound, how does the period change [1] read?
A: The period change was -0.095 h (inactive).

Q: For `CC1(C)S[C@@H]2[C@H](NC(=O)C(NC(=O)N3CCNC3=O)c3ccccc3)C(=O)N2[C@H]1C(=O)O` (stereo partly drawn), which fluorescence slope change [2] is on record?
A: Its fluorescence slope change is 25.1% (inactive).

Q: With `COc1ccc(CCNC[C@@H](O)c2ccc(O)cc2)cc1OC` as the compound, how does the period change [1] read?
A: The period change was 0.05 h (inactive).

Q: Which period change [1] does the source give for `NCCNC(=O)c1ncsc1-c1cccc(F)c1` here?
A: The period change was 0.08 h (inactive).

Q: What about the inhibition [3] of the same compound?
A: Its inhibition is -3% (inactive).

Q: What about the fluorescence ratio (interference) [4] of the same compound?
A: The fluorescence ratio (interference) was 1 (inactive).

Q: Which period change [1] does the source give for `OC[C@H]1O[C@@H](n2cnc3c(Nc4ccccc4)ncnc32)C(O)[C@H]1O` (stereo partly drawn) here?
A: The period change was -0.12 h (inactive).

Q: With `C[N+](C)(CCCCCC[N+](C)(C)CCCN1C(=O)c2cccc3cccc(c23)C1=O)CCCN1C(=O)c2cccc3cccc(c23)C1=O` as the compound, how does the period change [1] read?
A: Its period change is -0.055 h (inactive).

Q: What does the source list for `CN1CCc2cc(O)c(O)cc2C(c2ccccc2)C1` (stereo not drawn)?
A: period change [1]: 0.07 h (inactive); inhibition [3]: -5% (inactive); fluorescence ratio (interference) [4]: 1 (inactive)

Q: With `CCCNC[C@H](O)COc1ccccc1C(=O)CCc1ccccc1` as the compound, how does the period change [1] read?
A: The period change was 0.08 h (inactive).

Q: For `CCCCN1CCC(n2c(=O)[nH]c3ccccc32)CC1`, which period change [1] is on record?
A: The period change was -0.16 h (inactive).

Q: What about the inhibition [3] of the same compound?
A: The inhibition was -2% (inactive).

Q: And the fluorescence ratio (interference) [4]?
A: Its fluorescence ratio (interference) is 1 (inactive).

Q: For `CN(N=O)C(=O)N[C@@H]1C(O)OC(CO)[C@@H](O)[C@H]1O` (stereo partly drawn), which fluorescence slope change [2] is on record?
A: The fluorescence slope change was 25.6% (inactive).

Q: What does the source list for `CCCn1c(=O)c2[nH]c(-c3ccc(OCC(=O)NCCN)cc3)nc2n(CCC)c1=O`?
A: period change [1]: -0.09 h (inactive); inhibition [3]: -2% (inactive); fluorescence ratio (interference) [4]: 1 (inactive)

Q: For `C/C=C1\C(=O)CC2C3CCC4=CC(=O)CC[C@]4(C)C3CC[C@]12C` (stereo partly drawn), which period change [1] is on record?
A: The period change was 0.03 h (inactive).

Q: Which period change [1] does the source give for `CCNC(=O)C1OC(n2cnc3c(NCc4ccccc4)ncnc32)C(O)C1O` (stereo not drawn) here?
A: The period change was 0.1 h (inactive).

Q: Which period change [1] does the source give for `O=C(O)/C=C/C(O)c1ccc(Cl)cc1` (stereo not drawn) here?
A: The period change was 0.15 h (inactive).

Q: What about the inhibition [3] of the same compound?
A: Its inhibition is 1% (inactive).

Q: What about the fluorescence ratio (interference) [4] of the same compound?
A: The fluorescence ratio (interference) was 1 (inactive).

Q: For `CNCC[C@@H](Oc1ccc(C(F)(F)F)cc1)c1ccccc1`, which period change [1] is on record?
A: Its period change is 0.13 h (inactive).

Q: Which period change [1] does the source give for `COc1ccccc1NC(=O)Nc1nc(-c2cccnc2)nc2ccccc12` here?
A: The period change was -0.005 h (inactive).

Q: For `CC[C@H]1OC(=O)[C@H](C)[C@@H](OC2CC(C)(OC)C(O)C(C)O2)[C@H](C)[C@@H](OC2OC(C)CC(N(C)C)C2O)[C@@H](C)C[C@](C)(O)[C@@H]2N[C@H](COCCOC)O[C@H]([C@H]2C)[C@]1(C)O` (stereo partly drawn), which fluorescence slope change [2] is on record?
A: Its fluorescence slope change is 59.6% (active).

Q: Which period change [1] does the source give for `Cc1ccc(C(=O)O[C@H](C(=O)O)[C@H](OC(=O)c2ccc(C)cc2)C(=O)O)cc1` (tested in a mixture with another compound) here?
A: Its period change is -0.105 h (inactive).

Q: With `Ic1ccc(N2CCN(Cc3c[nH]c4ncccc34)CC2)cc1` as the compound, how does the period change [1] read?
A: The period change was 0.1 h (inactive).

Q: And the inhibition [3]?
A: Its inhibition is 6% (inactive).

Q: What about the fluorescence ratio (interference) [4] of the same compound?
A: The fluorescence ratio (interference) was 0.9 (inactive).

Q: Which period change [1] does the source give for `COc1ccccc1N1CCN(CCN(C(=O)c2ccc(I)cc2)c2ccccn2)CC1` here?
A: Its period change is 0.08 h (inactive).

Q: And the inhibition [3]?
A: The inhibition was -4% (inactive).

Q: And the fluorescence ratio (interference) [4]?
A: Its fluorescence ratio (interference) is 0.9 (inactive).

Q: With `C=N[C@@H](C(=O)N[C@@H]1C(=O)C2[C@@H](C(=O)O)C(C)(C)S[C@@H]21)c1ccccc1` (stereo partly drawn) as the compound, how does the fluorescence slope change [2] read?
A: The fluorescence slope change was 10.1% (inactive).

Q: Which results are given for `COc1cc2nc(N3CCN(C(=O)OCc4ccccc4)C(C(=O)NC(C)(C)C)C3)nc(N)c2cc1OC` (stereo not drawn)?
A: period change [1]: 0.085 h (inactive); inhibition [3]: -3% (inactive); fluorescence ratio (interference) [4]: 1 (inactive)

Q: What does the source list for `CCCCCCCCCCCCCCCCCCNC(=O)OCC(COP(=O)([O-])OCC[n+]1ccsc1)OC` (stereo not drawn)?
A: period change [1]: -0.05 h (inactive); inhibition [3]: 0% (inactive); fluorescence ratio (interference) [4]: 1 (inactive)

Q: Which period change [1] does the source give for `Cc1cc(N)c2ccccc2[n+]1CCCCCCCCCCCCCC[n+]1c(C)cc(N)c2ccccc21` here?
A: Its period change is 0.11 h (inactive).

Q: For `CC(=O)S[C@@H]1CC2=CC(=O)CC[C@]2(C)[C@H]2CC[C@@]3(C)[C@@H](CC[C@]34CCC(=O)O4)[C@H]12`, which fluorescence slope change [2] is on record?
A: Its fluorescence slope change is 162% (active).

Q: Which fluorescence slope change [2] does the source give for `Nc1ccc(S(=O)(=O)Nc2ccc3nccnc3c2)cc1` here?
A: The fluorescence slope change was 6.1% (inactive).

Q: Which fluorescence slope change [2] does the source give for `COc1cc(Br)c(CC2c3cc(OC)c(OC)cc3CCN2C)cc1OC` (stereo not drawn) here?
A: Its fluorescence slope change is 9.4% (inactive).

Q: Which fluorescence slope change [2] does the source give for `COc1ccc2cc3n(c(=O)c2c1OC)CCc1cc2c(cc1-3)OCO2` here?
A: Its fluorescence slope change is 57.9% (active).

Q: With `Nc1cccc2c1C(=O)c1cccc(N)c1C2=O` as the compound, how does the fluorescence slope change [2] read?
A: The fluorescence slope change was 105% (active).

Q: Which fluorescence slope change [2] does the source give for `COc1ccc(CC(N)C(=O)N[C@@H]2C(O)[C@H](n3cnc4c(N(C)C)ncnc43)O[C@@H]2CO)cc1` (stereo partly drawn) here?
A: The fluorescence slope change was 10.7% (inactive).

Q: What about the survival [5] of the same compound?
A: Its survival is 0.083 (inactive).

Q: And the parasite load remaining [6]?
A: The parasite load remaining was 13.2% (inactive).

Q: What about the viability [6] of the same compound?
A: The viability was 14.9%.

Q: What does the source list for `NCC1OC(OC2C(N)CC(N)C(O)C2O[C@@H]2O[C@H](CO)[C@H](O)C2O)C(N)C(O)C1O` (stereo partly drawn)?
A: fluorescence slope change [2]: 50.5% (active); survival [5]: 0.167 (inactive)

Q: Which fluorescence slope change [2] does the source give for `O=C(O)CCCC[C@@H]1SCC2NC(=O)NC21` (stereo partly drawn) here?
A: The fluorescence slope change was 79.8% (active).

Q: Which fluorescence slope change [2] does the source give for `COc1cc2cc(N(C)CCCNC(=O)C3CCCO3)cc(N)c2cc1OC` (stereo not drawn) here?
A: The fluorescence slope change was 52.5% (active).

Q: Which fluorescence slope change [2] does the source give for `CC[N+]1(C)C2CCC1CC(OC(=O)[C@H]1CCC(C(=O)OC3CC4CCC(C3)[N+]4(C)CC)(c3ccccc3)c3ccccc31)C2` (stereo partly drawn) here?
A: Its fluorescence slope change is 92.7% (active).

Q: What about the survival [5] of the same compound?
A: Its survival is 4.5 (inactive).

Q: With `CC1=C(C(=O)O)N2C(=O)[C@@H](NC(=O)[C@H](N)c3ccc(O)cc3)C2SC1` (stereo partly drawn) as the compound, how does the fluorescence slope change [2] read?
A: The fluorescence slope change was 66.4% (active).

Q: Which fluorescence slope change [2] does the source give for `COc1cc([C@@H]2c3cc4c(cc3[C@@H](O[C@@H]3O[C@@H]5CO[C@@H](C)O[C@H]5[C@H](O)[C@H]3O)C3COC(=O)[C@@H]32)OCO4)cc(OC)c1O` (stereo partly drawn) here?
A: The fluorescence slope change was 20.9% (inactive).

Q: What about the survival [5] of the same compound?
A: Its survival is 0.25 (inactive).

Q: What about the parasite load remaining [6] of the same compound?
A: Its parasite load remaining is 64.7% (inactive).

Q: And the viability [6]?
A: The viability was 83.1%.

Q: Which fluorescence slope change [2] does the source give for `C[C@H](CCC(=O)O)[C@H]1CC[C@H]2[C@@H]3C(O)C[C@@H]4CC(O)CC[C@]4(C)[C@H]3CC[C@]12C` (stereo partly drawn) here?
A: The fluorescence slope change was 167% (active).
